Source: PubChem BioAssay (NCI)
Compounds without any hit were thinned out: in the full panel of roughly 83,000, 20% have a hit.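 A percent growth of 40 corresponds to 60% growth inhibition; 0 means no net growth; -100 means all cells died. Active threshold: below 10.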 Activity calls are given as the source filed them.

Assays:
Assay in all cases: NCI-60 one-dose screen, 48 h (100 = growth as untreated, 0 = no growth, -100 = all killed)
SR leukemia = details: 10 µM unless noted
RPMI-8226 leukemia = details: 10 µM
OVCAR-8 ovarian = details: 10 µM unless noted
OVCAR-5 ovarian = details: 10 µM unless noted
OVCAR-4 ovarian = details: 10 µM unless noted
SK-OV-3 ovarian = details: 10 µM
IGROV1 ovarian = details: 10 µM unless noted
OVCAR-3 ovarian = details: 10 µM unless noted
HS 578T breast = details: 10 µM unless noted
NCI/ADR-RES ovarian = details: 10 µM unless noted
T-47D breast = details: 10 µM
BT-549 breast = details: 10 µM unless noted
SW-620 colon = details: 10 µM unless noted
MCF7 breast = details: 10 µM unless noted
HCT-116 colon = details: 10 µM unless noted
HCC-2998 colon = details: 10 µM unless noted
KM12 colon = details: 10 µM unless noted
MDA-MB-435 melanoma = details: 10 µM unless noted

Measured: growth

CC(C)(C)CC(C)(C)N(CSc1ccc(Cl)cc1)CSc1ccc(Cl)cc1
inactive: OVCAR-8 ovarian 44.6% | OVCAR-5 ovarian 63.4% | OVCAR-4 ovarian 50.1% | SK-OV-3 ovarian 71% | OVCAR-3 ovarian 41.4% | HS 578T breast 66.6% | NCI/ADR-RES ovarian 45.6% | T-47D breast 63.2% | SW-620 colon 35.9% | MCF7 breast 31.4% | HCT-116 colon 25.5% | HCC-2998 colon 65.3% | KM12 colon 33.5%
active: SR leukemia -32.7% | RPMI-8226 leukemia -25% | IGROV1 ovarian 2.44% | BT-549 breast -52.4%

COc1cc2nc(SCc3cc(OC)c(OC)c(OC)c3)n(-c3ccccc3OC)c(=O)c2cc1OC
active: MDA-MB-435 melanoma 0.0693%
inactive: SR leukemia 23.8% | RPMI-8226 leukemia 71.2% | OVCAR-8 ovarian 84.6% | OVCAR-5 ovarian 89% | OVCAR-4 ovarian 83.1% | SK-OV-3 ovarian 98.2% | IGROV1 ovarian 83.1% | OVCAR-3 ovarian 48.2% | HS 578T breast 60.8% | NCI/ADR-RES ovarian 62.9% | T-47D breast 88.6% | BT-549 breast 87.5% | SW-620 colon 76.4% | HCT-116 colon 88% | HCC-2998 colon 94.6% | KM12 colon 54.1%

COc1ccc(S(=O)(=O)ON=C2C=C(C)C(=O)C(C)=C2)cc1
inactive: SR leukemia 31.8% | RPMI-8226 leukemia 35.1% | OVCAR-8 ovarian 93.1% | OVCAR-5 ovarian 103% | OVCAR-4 ovarian 55.4% | SK-OV-3 ovarian 66.9% | IGROV1 ovarian 95% | OVCAR-3 ovarian 68.5% | HS 578T breast 101% | NCI/ADR-RES ovarian 98.5% | T-47D breast 40.3% | BT-549 breast 97.7% | MDA-MB-435 melanoma 18.1% | SW-620 colon 60.7% | HCT-116 colon 44.9% | HCC-2998 colon 112% | KM12 colon 97.6%

C(=C\c1ccccc1)/CN1CCN(C(c2ccccc2)c2ccccc2)CC1
inactive: SR leukemia 76.4% | RPMI-8226 leukemia 77.1% | OVCAR-8 ovarian 85.7% | OVCAR-5 ovarian 101% | OVCAR-4 ovarian 87.1% | SK-OV-3 ovarian 108% | IGROV1 ovarian 122% | OVCAR-3 ovarian 114% | HS 578T breast 93.4% | NCI/ADR-RES ovarian 81.7% | T-47D breast 79.7% | BT-549 breast 92.2% | SW-620 colon 90.3% | MCF7 breast 92.4% | HCT-116 colon 95.8% | HCC-2998 colon 100% | KM12 colon 104%

COc1nc2c(cc1S(=O)(=O)c1ccccc1)CCc1c-2cnn1-c1cccc(Cl)c1
inactive: SR leukemia 47.4% | RPMI-8226 leukemia 56.6% | OVCAR-8 ovarian 81.8% | OVCAR-5 ovarian 80.1% | OVCAR-4 ovarian 87% | SK-OV-3 ovarian 83.2% | IGROV1 ovarian 94.9% | OVCAR-3 ovarian 93.7% | HS 578T breast 102% | NCI/ADR-RES ovarian 89.7% | T-47D breast 59.6% | BT-549 breast 80.8% | MDA-MB-435 melanoma 63% | SW-620 colon 93.7% | HCT-116 colon 62.9% | HCC-2998 colon 101% | KM12 colon 85.4%

O=[N+]([O-])c1cc2c(cc1Br)-c1ccccc1C2
active: MCF7 breast 3.07%
inactive: SR leukemia 82.7% | RPMI-8226 leukemia 80.7% | OVCAR-8 ovarian 97.3% | OVCAR-5 ovarian 124% | OVCAR-4 ovarian 48.5% | SK-OV-3 ovarian 90% | IGROV1 ovarian 87.1% | OVCAR-3 ovarian 102% | HS 578T breast 94% | NCI/ADR-RES ovarian 81.6% | T-47D breast 14.9% | BT-549 breast 76.8% | MDA-MB-435 melanoma 94.7% | SW-620 colon 83.6% | HCT-116 colon 84% | KM12 colon 58.5%

O=C(Nc1ccc(Cl)c(Cl)c1)OCn1ncc2ccc([N+](=O)[O-])cc21
inactive: SR leukemia 76.7% | RPMI-8226 leukemia 83.4% | OVCAR-8 ovarian 89% | OVCAR-5 ovarian 77.5% | OVCAR-4 ovarian 93.6% | SK-OV-3 ovarian 86.2% | IGROV1 ovarian 75.5% | OVCAR-3 ovarian 85.1% | HS 578T breast 75.4% | NCI/ADR-RES ovarian 84.1% | T-47D breast 80% | BT-549 breast 78.5% | MDA-MB-435 melanoma 94.3% | SW-620 colon 106% | HCT-116 colon 80.7% | HCC-2998 colon 93.8% | KM12 colon 86.2%

COc1ccc(-c2cc(=O)oc3c4c(ccc23)OCN(Cc2ccc(F)cc2)C4)cc1
inactive: SR leukemia 54.7% | RPMI-8226 leukemia 30.1% | OVCAR-8 ovarian 56.7% | OVCAR-5 ovarian 80.2% | OVCAR-4 ovarian 35.2% | SK-OV-3 ovarian 74.3% | IGROV1 ovarian 64.5% | OVCAR-3 ovarian 52.4% | HS 578T breast 83.1% | NCI/ADR-RES ovarian 45.9% | T-47D breast 62.8% | BT-549 breast 66% | MDA-MB-435 melanoma 59.6% | SW-620 colon 66.2% | MCF7 breast 48.8% | HCT-116 colon 39.6% | KM12 colon 79.4%

COCCOC1=C(Cl)C(=O)c2ccccc2C1=O
inactive: OVCAR-8 ovarian 13.2% | OVCAR-5 ovarian 31.6% | SK-OV-3 ovarian 87.5% | IGROV1 ovarian 21% | NCI/ADR-RES ovarian 20.4% | MCF7 breast 15.4%
active: SR leukemia 0.0172% | RPMI-8226 leukemia 6.59% | OVCAR-4 ovarian -21.6% | OVCAR-3 ovarian -13.3% | HS 578T breast 4.85% | T-47D breast -49% | BT-549 breast -23% | MDA-MB-435 melanoma 4.68% | SW-620 colon -3.69% | HCT-116 colon -13.5% | KM12 colon -41.7%

O=C1c2ccccc2-c2nnc(-c3ccc(Br)cc3)cc21
active: OVCAR-3 ovarian -23% | NCI/ADR-RES ovarian 9.3% | MDA-MB-435 melanoma -69.1% | HCT-116 colon 1.98%
inactive: SR leukemia 11.6% | RPMI-8226 leukemia 27.4% | OVCAR-8 ovarian 77.7% | OVCAR-5 ovarian 110% | OVCAR-4 ovarian 10.1% | SK-OV-3 ovarian 91.6% | IGROV1 ovarian 40.4% | HS 578T breast 48.2% | T-47D breast 52.7% | BT-549 breast 71.5% | SW-620 colon 73.3% | MCF7 breast 14.8% | KM12 colon 64%

CCC(=O)Nc1nnc(Cc2ccc(OC)c(OC)c2)s1
inactive: RPMI-8226 leukemia 15.6% | OVCAR-5 ovarian 85.9% | SK-OV-3 ovarian 24.7% | IGROV1 ovarian 30.1% | NCI/ADR-RES ovarian 81.3% | SW-620 colon 33.8% | MCF7 breast 15.1% | KM12 colon 36.3%
active: SR leukemia -18.1% | OVCAR-8 ovarian -32.6% | OVCAR-4 ovarian -69.7% | OVCAR-3 ovarian -45.3% | HS 578T breast -13% | T-47D breast -18.7% | BT-549 breast -66.8% | MDA-MB-435 melanoma -52% | HCT-116 colon -68.2%

O=C(Nc1ccc(Cl)c(Cl)c1)NC(CO)(CO)CO
inactive: SR leukemia 101% | RPMI-8226 leukemia 96.7% | OVCAR-8 ovarian 96.8% | OVCAR-5 ovarian 94.7% | OVCAR-4 ovarian 110% | SK-OV-3 ovarian 95.5% | IGROV1 ovarian 100% | OVCAR-3 ovarian 104% | HS 578T breast 96% | NCI/ADR-RES ovarian 100% | T-47D breast 96% | BT-549 breast 93.8% | MDA-MB-435 melanoma 95.8% | SW-620 colon 101% | HCT-116 colon 101% | HCC-2998 colon 102% | KM12 colon 97.7%

Cc1ccc(S(=O)(=O)c2ccc3[nH]c(=O)[nH]c(=O)c3c2)cc1
inactive: SR leukemia 82.3% | RPMI-8226 leukemia 95.6% | OVCAR-8 ovarian 95.2% | OVCAR-5 ovarian 107% | OVCAR-4 ovarian 97.9% | SK-OV-3 ovarian 97.2% | IGROV1 ovarian 104% | OVCAR-3 ovarian 110% | HS 578T breast 101% | NCI/ADR-RES ovarian 107% | T-47D breast 90.9% | BT-549 breast 92.4% | MDA-MB-435 melanoma 116% | SW-620 colon 105% | MCF7 breast 91.5% | HCT-116 colon 90.9% | KM12 colon 106%

Cc1cc(=O)[nH]n1-c1cc(Cl)ccc1N
inactive: SR leukemia 96.6% | RPMI-8226 leukemia 106% | OVCAR-8 ovarian 103% | OVCAR-5 ovarian 111% | OVCAR-4 ovarian 105% | SK-OV-3 ovarian 98.6% | IGROV1 ovarian 109% | OVCAR-3 ovarian 124% | HS 578T breast 123% | NCI/ADR-RES ovarian 90.6% | T-47D breast 105% | BT-549 breast 87.1% | MDA-MB-435 melanoma 111% | SW-620 colon 113% | MCF7 breast 101% | HCT-116 colon 95.6% | KM12 colon 119%

N#Cc1ccc(C(F)(F)F)nc1N1CCC(C(=O)Nc2ccc(Cl)cc2)CC1
inactive: SR leukemia 48.3% | RPMI-8226 leukemia 74.1% | OVCAR-8 ovarian 75.8% | OVCAR-5 ovarian 76.9% | OVCAR-4 ovarian 69.1% | SK-OV-3 ovarian 82.5% | IGROV1 ovarian 102% | OVCAR-3 ovarian 99.4% | HS 578T breast 105% | NCI/ADR-RES ovarian 72.1% | T-47D breast 64.7% | BT-549 breast 70.8% | SW-620 colon 75.4% | MCF7 breast 60% | HCT-116 colon 41.3% | HCC-2998 colon 68.7% | KM12 colon 91%

CC(=O)Nc1ccc(Sc2ccc([N+](=O)[O-])o2)cc1
active: RPMI-8226 leukemia 9.87% | OVCAR-8 ovarian -1.51% | OVCAR-3 ovarian -8.53% | T-47D breast -34.3% | MDA-MB-435 melanoma 9.62% | SW-620 colon -76.5% | HCT-116 colon -82%
inactive: SR leukemia 26.1% | OVCAR-5 ovarian 94.8% | OVCAR-4 ovarian 23.5% | SK-OV-3 ovarian 120% | IGROV1 ovarian 42.2% | HS 578T breast 46.8% | NCI/ADR-RES ovarian 15.9% | BT-549 breast 32.6% | MCF7 breast 26.9% | KM12 colon 56.8%

CCCCCn1c(=N)n(CC(O)COc2cccc(C)c2)c2ccccc21 (stereo unspecified)
inactive: OVCAR-8 ovarian 20.9% | OVCAR-5 ovarian 61.7% | SK-OV-3 ovarian 13.1% | IGROV1 ovarian 28.1% | SW-620 colon 10.8% | HCT-116 colon 11%
active: SR leukemia 2.12% | RPMI-8226 leukemia -10.8% | OVCAR-4 ovarian 6.79% | OVCAR-3 ovarian 7.4% | HS 578T breast -0.161% | NCI/ADR-RES ovarian 3.77% | T-47D breast -0.186% | BT-549 breast -16.9% | MDA-MB-435 melanoma 6.94% | MCF7 breast 7.34% | KM12 colon 6.37%

CCOC(=O)c1c(-c2cc(OC)c(OC)c(OC)c2)csc1N
active: MDA-MB-435 melanoma -1.03%
inactive: SR leukemia 27.2% | RPMI-8226 leukemia 90.3% | OVCAR-8 ovarian 106% | OVCAR-5 ovarian 101% | OVCAR-4 ovarian 118% | SK-OV-3 ovarian 90.9% | IGROV1 ovarian 84.3% | OVCAR-3 ovarian 96.4% | HS 578T breast 104% | NCI/ADR-RES ovarian 83.8% | T-47D breast 94% | BT-549 breast 117% | SW-620 colon 76.6% | MCF7 breast 78.1% | HCT-116 colon 90.4% | KM12 colon 64.2%
